IEC-6 cytotox = kills IEC-6 intestinal cells in KLF5 counter-screen; hit rate 0.78% among 290,000; inhibition, % at 5 µM; IEC-6 cytotoxicity, luminescence viability; in the data active = inhibition above about 22%
aSyn UTR inh = MLPCN primary screen, SNCA 5' untranslated region; inhibition, % (tested at 7.5 µM); AID 1813; alpha-synuclein 5'UTR reporter, inhibitor activity; hit rate 0.82% among 300,000; in the data active = inhibition above about 60%; inconclusive = no clear call, values can overlap the other calls;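 also: H4 neuroglioblastoma cells stably carrying SNCA 5'UTR luciferase fusion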
KLF5 inh = suppresses KLF5 promoter-driven expression | DLD-1 KLF5 promoter-luciferase reporter, luminescence | inhibition, % at 5 µM | hit rate 0.23% among 290,000 | AID 1700;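 active = inhibition above a per-plate limit of that plate's mean compound inhibition plus 3 SD, cut at about 60% in these data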;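 also: higher means less KLF5 promoter-driven luciferase light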
Ba/F3 V617F tox = reduce viability of Ba/F3 cells dependent on JAK2V617F; hit rate 1.1% among 220,000; inhibition, % at 5.6 µM; Ba/F3 EpoR-JAK2V617F viability, ATP luminescence; AID 1446;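 active = inhibition above the campaign mean plus 3 SD over all tested compounds, cut at about 24% in these data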;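 also: cytokine-independent growth of Ba/F3 cells driven by EpoR plus mutant JAK2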
APP 5UTR inh = APP translation inhibition; SH-SY5Y APP 5'UTR-luciferase reporter, luminescence; inhibition, % at 2 µM; hit rate 0.82% among 190,000; AID 1285;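 active = inhibition above a set limit, derived from the sample mean plus 3 SD, cut at about 45% in these data; inconclusive = one replicate passes the limit while the other fails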
BaF3 tox = parental Ba/F3 viability inhibition as JAK2V617F counter-screen; CellTiter-Glo ATP luminescence; inhibition, % at 5.6 µM; hit rate 1.1% among 220,000;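 active = inhibition above a per-campaign cutoff, the mean inhibition of all tested compounds plus 3 SD, cut at about 27% in these data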
Hits are given with their value; – = inactive; ? = inconclusive; · = not tested or not shown. Shown are actives, neighbours in structure and some others; about 2.2% of the full set was active somewhere.

SMILES	IEC-6 cytotox	aSyn UTR inh	KLF5 inh	Ba/F3 V617F tox	APP 5UTR inh	BaF3 tox
Cc1ccc(-c2nc3cc(NC(=O)C(C)C)ccc3o2)cc1	–	–	–	–	–	28
CSCCC(NC(=O)c1ccccc1)C(=O)NNC(=O)c1csc(N2CCOCC2)n1 (stereo not given)	–	–	–	·	·	·
COc1cccc2sc(N(CCCN(C)C)C(=O)c3ccc(S(=O)(=O)N4CCCc5ccccc54)cc3)nc12	–	64	–	·	·	·
COC(=O)[C@@H](NC(=O)c1ccc2c(c1)S(=O)(=O)c1ccccc1C2=O)C(C)C	–	–	–	·	·	·
CC1CCN(S(=O)(=O)c2cccc(S(=O)(=O)N3CCCC3)c2)CC1	–	–	–	·	·	·
CCOC(=O)Cc1csc(NC(=O)c2c(O)c3ccccc3n(CC(C)C)c2=O)n1	–	75	–	–	·	–
CCC(=O)N(C1=C(NC(C)C)C(=O)c2ccccc2C1=O)C(C)C	–	–	–	–	–	–
O=C(Cn1cnc2ccccc2c1=O)N1CCc2ccccc2C1	–	–	–	–	–	–
CCn1ncc(Br)c1C(=O)Nc1ccc(F)c([N+](=O)[O-])c1	25	–	–	–	–	–
Clc1ccc2[nH]c(-c3ccccc3)cc2c1	–	·	–	–	–	–
COc1ccc(NC(=O)N2CCNC(=O)C2CC(=O)Nc2ccc(F)cc2)cc1 (stereo not given)	–	–	–	·	·	·
CC(C)(C)c1ccc(Cn2cnc(-c3ccc([N+](=O)[O-])cc3)c2)cc1	–	–	–	–	–	38.6
CN(C)CCN(C(=O)c1ccc(S(=O)(=O)N2CCCC2)cc1)c1nc2ccc(Br)cc2s1	–	–	–	·	·	·
COCCCN=C1NN=C(c2cc(C)n(Cc3ccccc3Cl)c2C)CS1	–	–	–	–	76	–
Cc1ccc(-c2c[n+]3c(n2-c2ccccc2)CCC3)cc1	–	–	–	82	·	65
Clc1ncccc1OCc1ccccc1	·	–	·	·	·	·
CCCCCCCCCCCCCCCCn1cc[n+](CC(C)=O)c1	–	·	–	68	–	75
C#CCn1cc[n+](CC(=O)N(C)C)c1	–	–	–	–	–	–
O=C(N/N=C/c1ccc(F)cc1)c1ccc(OCc2ccccc2)cc1	–	–	–	–	·	49
Clc1ccc(C2Nc3cccc4cccc(c34)N2)cc1Cl	–	–	–	·	·	·
COc1ccc(CNC(=O)C(=O)NCC2OCCCN2S(=O)(=O)c2cccs2)cc1 (stereo not given)	–	–	–	·	·	·
O=C(Cn1ncc(Cl)c(Cl)c1=O)N1CCOCC1	–	–	–	–	–	–
Cc1ccc(NC(=S)N(CCN(C)C)C(C)c2ccco2)cc1Cl (stereo not given)	–	–	–	26.6	·	30.4
COc1cccc(/C=N/Nc2cc(N3CCOCC3)ncn2)c1O	–	72	–	·	·	·
Cc1ccc2c(c1)C=CC(C#N)N2C(=O)c1ccccc1 (stereo not given)	40	–	–	78	94	36
SMILES	IEC-6 cytotox	aSyn UTR inh	KLF5 inh	Ba/F3 V617F tox	APP 5UTR inh	BaF3 tox
O=C(N=Nc1c(O)[nH]c2ccc(Br)cc12)c1cc(-c2cccs2)nc2ccccc12	–	81	–	–	–	–
CCc1ccc(/C=C2\SC(=S)N(CCCC(=O)Nc3ccc(C(=O)O)cc3)C2=O)cc1	–	109	–	·	·	·
CC1CCCCN1CCCNC(=O)CCCN1C(=O)c2cccnc2Sc2ccccc21 (stereo not given)	–	–	–	·	·	·
N#Cc1c(N2CCCC2)ccc(Br)c1Cl	–	–	–	–	·	39
NC(=S)N/N=C/c1cccc(O)c1O	–	–	–	–	–	–
O=C1CC2(CCN(C(=O)c3cccc([N+](=O)[O-])c3)CC2)Oc2ccccc21	·	–	·	·	·	·
O=C(Cc1ccccc1)Nc1scc(-c2ccccc2)c1C(=O)N1CCOCC1	–	–	–	–	–	–
Cc1ccc(-c2nn3cnnc3c3ccccc23)cc1C	–	64	–	–	–	–
CC1=CC(C)(C)N2C(=O)C3(N=C(N)NC(Nc4ccccc4)=N3)c3cc(C)cc1c32 (stereo not given)	–	–	–	44	–	42
CCOC(=O)c1c(S(=O)(=O)NCC(=O)NCc2ccc(C)cc2)c(C)n(C)c1C	–	–	–	·	·	·
Cc1c(NC(=O)C(C)Sc2ccccc2)c(=O)n(-c2ccccc2)n1C (stereo not given)	–	–	–	–	58	–
CCN(c1ccccc1)S(=O)(=O)c1ccc(C(=O)Nc2nnc(C3CC3)o2)cc1	–	71	–	–	–	–
O=C(COC(=O)CCC(=O)c1ccc(F)cc1)Nc1ccc2[nH]c(=O)[nH]c2c1	·	–	·	·	·	·
Clc1ccccc1OCc1nnc(-c2ccccc2Br)o1	–	–	–	–	–	–
COc1ccc(C2C3=C(CCCC3=O)Nc3nc(-c4cc(OC)c(OC)c(OC)c4)nn32)cc1OC (stereo not given)	–	–	–	–	–	93
Cc1ccccc1C(=O)c1cccn1CC(=O)NCCCc1ccccc1	–	–	–	·	·	·
C=CCn1c(NCCc2ccccc2)nc2c1c(=O)n(C)c(=O)n2C	–	–	–	–	–	31
CCc1nnc(NC(=O)c2cc(-c3ccccn3)nc3ccc(Br)cc23)s1	–	–	–	·	·	·
Cn1c2ccccc2c2cc([N+](=O)[O-])ccc21	–	–	–	–	·	–
Fc1ccc(NC(=S)NCCc2ccccc2)c(F)c1F	–	–	–	42.3	–	53.7
CCn1c(O)c(/C=C2\C=NN=C2c2ccccc2)sc1=S	–	67	–	–	·	–
O=C(c1ccc(CS(=O)c2ccccc2Cl)o1)N1CCOCC1 (stereo not given)	–	–	–	·	·	·
C/C(=N/NC(=O)CNS(=O)(=O)c1ccccc1)c1ccc(Br)cc1	–	–	–	·	·	·
O=C1C(Cl)=C(NCCN2CCCCC2)C(=O)c2ccccc21	42	?	–	–	95	–
CCCCCCCNC1=CC(=O)CC(c2ccccc2)C1 (stereo not given)	–	–	–	28	–	36
SMILES	IEC-6 cytotox	aSyn UTR inh	KLF5 inh	Ba/F3 V617F tox	APP 5UTR inh	BaF3 tox
O=c1[nH]c(SCc2nc3ccccc3n2Cc2ccccc2)nc2ccccc12	–	–	–	–	·	–
CCSc1ncc(Cl)c(C(=O)Nc2ccc(S(N)(=O)=O)cc2)n1	–	–	–	·	·	·
O=C(O)CCC(=O)Nc1ccc(C(=O)OC2CCCCC2)cc1	–	–	–	–	–	–
O=C(Nc1sc2c(c1C(=O)O)CCC2)C(=O)N1CCOCC1	–	–	–	·	·	·
CC(C)CC(=O)NC(=S)NNC(=O)c1ccc(NC(=O)C2CCCCC2)cc1	–	74.7	–	–	–	–
Cc1cn(C(=O)C(C)N2C(=O)c3ccccc3C2=O)c(C)n1 (stereo not given)	–	–	–	–	–	–
O=C(NCCCN1CCOCC1)C1CCN(S(=O)(=O)c2ccccc2)CC1	·	–	·	·	·	·
O=C(CNC(=O)Cc1cccc2ccccc12)NCc1ccc(F)cc1	–	–	–	·	·	·
CCCn1c(CN(Cc2ccccc2)Cc2ccccc2)nc2c1c(=O)n(C)c(=O)n2C	–	–	–	–	–	–
COc1ccc(Nc2oc(COc3cccc(C)c3)nc2C#N)cc1	–	–	–	–	–	–
CCN1CCN(Cc2ccc(NC(=O)c3cc(NC(=O)c4cncc(-c5cccs5)c4)cc(OC)c3)cc2C(F)(F)F)CC1	–	109	–	·	·	·

Screens (PubChem BioAssay)
